The assay deals with Cic (Drosophila melanogaster, UniProt Q9U1H0 483-565). Put plainly: FP; 33 mM phosphate pH 7.0, 90 mM NaCl, 0.01% Tween 20, 0.1 mM DTT, 0.5% agarose; room temperature. The following applies: tags: N-GST (pGEX-6P-1, kept); dsDNA, one strand shown.

Binding signal data for six sequences are collected here from PMC5913336, “True equilibrium measurement of transcription factor-DNA binding affinities using automated polarization microscopy”.

Take CGTTGAATGGGGA: the binding signal was 2.36 Kd / Kd of best base at the position.

Regarding TGTTGAATGGGGT, the binding signal is 1.66 Kd / Kd of best base at the position.

For CGTTGATTGGGGT, the binding signal is 8.11 Kd / Kd of best base at the position.

As for CTTTGAATGGGGT, the binding signal is 1.85 Kd / Kd of best base at the position.

Turning to CGTTGGATGGGGT, the binding signal is 20.4 Kd / Kd of best base at the position.

As for CGTTGAATGTGGT, the binding signal was 4.08 Kd / Kd of best base at the position.
